TDP1 cell noCPT = qHTS for Inhibitors of human tyrosyl-DNA phosphodiesterase 1 (TDP1): qHTS in cells in absence of CPT; DT40 Tdp1-/- hTDP1 cells, no CPT, ATP luminescence, 48 h; Potency, µM (titrated, usually from 46.2 µM), actives largely listed as inhibitors; 420,000 tested, 15% active; AID 686978, 2013; note: nearly all actives have a fitted effect of over 55% in size
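Seeded 400 DT40-hTDP1 cells/well (vehicle DMSO, no 20 nM CPT); pinned compounds; ≥48 hr at 37 °C; CellTiter-Glo luminescence as viability measure.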
TDP1 block = TDP1 (human) enzyme inhibition; Q9NUW8; recombinant TDP1, AlphaScreen DNA substrate cleavage; Potency, µM (doses to about 130 µM), most hits filed as inhibitors; 350,000 tested, 0.28% active; note: nearly all actives have a fitted effect of over 40% in size
Target sequence (Q9NUW8 whole entry, looked up): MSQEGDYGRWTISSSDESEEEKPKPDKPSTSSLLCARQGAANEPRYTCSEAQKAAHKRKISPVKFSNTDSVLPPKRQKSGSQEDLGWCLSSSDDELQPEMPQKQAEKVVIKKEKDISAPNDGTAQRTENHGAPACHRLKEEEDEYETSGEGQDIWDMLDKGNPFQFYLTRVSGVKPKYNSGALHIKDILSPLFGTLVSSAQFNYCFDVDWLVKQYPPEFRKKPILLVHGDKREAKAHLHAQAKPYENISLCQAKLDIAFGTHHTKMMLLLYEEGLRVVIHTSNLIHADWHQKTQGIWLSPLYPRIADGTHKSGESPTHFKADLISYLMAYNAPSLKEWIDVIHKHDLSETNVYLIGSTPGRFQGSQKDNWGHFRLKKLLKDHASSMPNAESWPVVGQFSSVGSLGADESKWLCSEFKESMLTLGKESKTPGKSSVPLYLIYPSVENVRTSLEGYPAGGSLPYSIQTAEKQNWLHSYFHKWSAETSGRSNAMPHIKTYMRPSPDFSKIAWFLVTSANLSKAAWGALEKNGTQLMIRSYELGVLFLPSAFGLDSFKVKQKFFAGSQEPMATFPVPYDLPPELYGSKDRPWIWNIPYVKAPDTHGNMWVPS
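AlphaScreen read-out: signal falls as enzyme removes the 3' tyrosine-FITC from a 5'-biotinylated DNA oligo (15 nM, 5 min, RT). Enzyme was E. coli-made recombinant Tdp1 at 1 nM, exposed to compound for 15 min beforehand; beads 10 ug/ml, 10 min.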
DT40 TDP1 CPT = DT40-hTDP1 cell growth loss with CPT; chicken DT40 Tdp1-/-;hTDP1 cells + 20 nM CPT, ATP luminescence, 48 h; 420,000 tested, 12% active; Potency, µM (highest dose often 46.2 µM), hits mostly inhibitors; note: nearly all actives have a fitted effect of over 55% in size
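Chicken DT40 Tdp1-/- cells complemented with human TDP1, 400 cells/well, exposed to compounds plus 20 nM camptothecin for at least 48 h at 37 C; viability read as ATP content by CellTiter-Glo luminescence.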
RORgamma inh = ROR gamma (mouse) transcription inhibition; P51450; Drosophila S2 Gal4-RORgamma UAS-luciferase reporter, 20 h; Potency, µM (top dose mostly 53.6 µM), actives largely listed as inhibitors; 310,000 tested, 5.4% active; note: nearly all actives have a fitted effect of over 60% in size
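Stably transfected Drosophila Schneider cells are the test system, with ROR gamma fused to Gal4 and luciferase under UAS control; luminescence is read after 20 hr of 700 uM copper sulfate induction at ambient temperature.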
Gal4-VP16 FLuc = Gal4-VP16 reporter inhibition counter-screen; Drosophila S2 Gal4-VP16 UAS-luciferase, luminescence, 20 h; Potency, µM (top dose mostly 53.6 µM), usual class: inhibitors; 310,000 tested, 3.5% active;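 note: Gal4-VP16 expression switched on by copper sulfate through the metallothionein promoter; nearly all actives have a fitted effect of over 50% in size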
Numbers stand for hits; i = inactive; ? = inconclusive; nt = no result shown; [ ] = dose if it differs, or a comment. A selection: hits, their analogues and other compounds. The true share with any hit is near 19%. Calls come from the whole dose curve; as a rule, active = well fitted curve in the direction sought with a large enough effect; inconclusive = small, poorly fitted or top-dose-only effect, or another doubt; inactive = no such curve, though single readings can be large; an effect the other way counts as inactive or inconclusive.

SMILES	TDP1 cell noCPT	TDP1 block	DT40 TDP1 CPT	RORgamma inh	Gal4-VP16 FLuc
COc1cc(/C=C2\SC(=S)NC2=O)ccc1OS(=O)(=O)c1ccccc1	nt	i	nt	?	i
O=C(NC1CCCCC1)N1CCN(c2ccc([N+](=O)[O-])cc2)CC1	?	i	13µM	?	i
Cc1cnc(C(=O)N2CCN(S(=O)(=O)c3ccc4ccccc4c3)CC2)cn1	i	i	?	i	i
O=C(Cc1ccc(Cl)cc1)NNC(=S)NC(=O)c1cccs1	i	nt	i	i	i
CC(C)(C)OC(=O)C[C@@H]1C/C=C\C[C@H](CC(=O)N[C@H](CO)Cc2ccccc2)C(=O)N[C@@H](Cc2c[nH]c3ccccc23)COC1=O	?	i	26µM	nt	nt
COc1ccc2[nH]c(=O)c(CN(Cc3cccs3)Cc3nnnn3Cc3ccccc3)cc2c1	?	i	?	i	i
O=C(CN(Cc1ccccc1F)S(=O)(=O)c1ccc(Cl)cc1)NCCCO	i	i	i	i	i
CC(CC(=O)Nc1ccc(F)c([N+](=O)[O-])c1)c1ccccc1 (centres undefined)	?	i	?	i	i
COc1ccccc1N=C(C)C1=C(O)CC(c2ccccc2)CC1=O (centres undefined)	0.82µM	i	0.52µM	i	i
COc1cc2c(c3oc(=O)cc(CC(=O)O)c13)CCC(C)(C)O2	i	nt	i	i	i
COC(=O)[C@]1(Cc2ccccc2)N[C@H](c2ccc(-c3cccc(Cl)c3)c(OC)c2)[C@@H]2C(=O)N(C)C(=O)[C@@H]21	10.3µM	nt	13µM	nt	nt
COc1ccc(-c2csc(C(NC(C)=O)c3ccc(F)c(F)c3)n2)cn1 (centres undefined)	?	nt	23µM	nt	nt
COCC(C)n1c(C)cc(C(=O)CSc2nc3ccccc3c(=O)[nH]2)c1C (centres undefined)	21µM	i	?	i	?
Cn1c(=O)c2c(nc(N3CCN(Cc4ccccc4)CC3)n2CC(=O)c2ccccc2)n(C)c1=O	i	nt	i	nt	nt
O=C(Nc1ccc2ncccc2c1)c1cccc(Br)c1	i	nt	?	i	i
O=S(=O)(CCc1ccncc1)c1ccc(Cl)cc1	?	nt	i	i	i
CCOC(=O)c1c(C)oc2c1c(C(c1cccnc1)N1CCCCC1)c(O)c1ccccc12 (centres undefined)	?	i	?	?	i
CCCCCn1c(CN2CCN(Cc3ccccc3)CC2)nc2c1c(=O)n(C)c(=O)n2C	15µM	i	15µM	?	i
COc1ccc(-c2nc(Cn3c(SCc4ccc(F)cc4)nc4cccnc43)c(C)o2)cc1	2.6µM	i	2.9µM	nt	nt
CC(=O)c1ccc(C(=O)N2CCCC(c3nc(SCc4ccccn4)ncc3C)C2)cc1 (centres undefined)	?	nt	i[9.04 µM]	nt	nt
COc1ccc(CNS(=O)(=O)NCc2ccc(OC)c(OC)c2)cc1	?	i	?	?	i
COc1ccc(O)c(C(=O)c2cnn(-c3ccc(Cl)cc3)c2)c1	i	nt	i	?	i
CSc1nsc(NC(=O)Cc2ccccc2)n1	?	i	?	?	7.08µM
CC1CCC(NC(=O)CN2C(=O)c3ccccc3S2(=O)=O)CC1 (centres undefined)	i	i	i	nt	nt
CN(Cc1ccccc1)C(=O)c1cccc(NC(=O)C2CCCN(C(=O)OC(C)(C)C)C2)c1 (centres undefined)	16.4µM	i	18.4µM	nt	nt
SMILES	TDP1 cell noCPT	TDP1 block	DT40 TDP1 CPT	RORgamma inh	Gal4-VP16 FLuc
O=C(Nc1ccc(C(F)(F)F)cc1)C1(c2cccs2)CCOCC1	23µM	i	?	nt	nt
CCCc1ccc(C#N)c(SC2CC(=O)N(c3ccc(OC)cc3)C2=O)n1 (centres undefined)	i	i	i	i	i
O=C1CCCc2ccccc2N1Cc1ccccc1Cl	?	i	?	i	i
CCn1c(COc2ccc(OC)cc2)nnc1SCc1nc2ccccc2c(=O)[nH]1	nt	i	nt	i	i
Cc1c(C(=O)NCc2ccc(C(F)(F)F)cc2)sc(=O)n1Cc1ccc(S(=O)(=O)N(C)C)cc1	23.1µM	nt	23.1µM	nt	nt
CCOc1ccccc1C1c2[nH]c3ccccc3c2C[C@H]2C(=O)N(C3CC3)CC(=O)N12 (some centres undefined)	i	nt	i	i	i
CC1(C)CC(NC(=O)c2ccc(-c3ccc([N+](=O)[O-])cc3)o2)CC(C)(C)N1	?	i	?	i	i
CC(=O)Nc1cccc(Nc2nc(-c3ccccc3F)nc3ccccc23)c1	?	i	?	i	i
COc1ccc2cc(-c3cc(C(=O)OCC(=O)NC4CCS(=O)(=O)C4)c4ccccc4n3)ccc2c1 (centres undefined)	?	i	?	2.82µM	1.78µM
COc1cccc(-c2cn3c(n2)sc2cc(C(=O)NCc4cccs4)ccc23)c1	6.51µM	i	13µM	nt	nt
CCCn1c(=O)c(-c2nc3ccccc3[nH]2)c(O)c2ccccc21	?	i	i	0.5µM	2µM
CCCCN(CCCNC(=O)c1cc(Nc2ccc(OC)c(OC)c2)nc2ccccc12)c1ccccc1	13µM	i	15µM	nt	nt
C(=Cc1cccnc1)c1ccncc1	?	nt	i	nt	nt
O=C(CN1C(=O)c2ccccc2S1(=O)=O)c1ccccc1	i	i	i	8.91µM	14.1µM
CCCC12CN3CC(C)(CN(C1)C3c1ccc([N+](=O)[O-])o1)C2=O (centres undefined)	i	i	i	i	i
COc1ccccc1NS(=O)(=O)c1cc(C(=O)N2CCCCCC2)ccc1C	?	i	i	nt	nt
CC(=O)/C(=C/c1ccccc1)C(=O)Nc1ccccc1C	4.61µM	i	?	?	?
CNC(=S)NNC(=O)COc1ccc(C)c(C)c1	?	i	i	6.3µM	7.1µM
CCN(CC)c1nc(Nc2ccccc2)nc(Oc2ccc(C(=O)OC)cc2)n1	?	i	?	i	?
CCN1CCOC(=O)C1CC(=O)Nc1ccc(C)c(Cl)c1 (centres undefined)	5.8µM	i	7.31µM	nt	nt
Cc1ccc(C)c(S(=O)(=O)Nc2ccc3oc(C)c(C(=O)O)c3c2)c1	i	nt	i	i	i
O=[N+]([O-])c1ccc(NC(c2ccccc2)c2ccc3cccnc3c2O)cc1 (centres undefined)	4.6µM	nt	3.3µM	nt	nt
CCOCc1c(C(=O)OCC(=O)Nc2ccc(C)c(S(=O)(=O)N(C)C)c2)oc2ccccc12	21µM	i	?	?	?
CCOC(=O)C1=C(C)N=c2s/c(=C/c3cccc([N+](=O)[O-])c3O)c(=O)n2C1c1ccccc1 (centres undefined)	16µM	nt	13µM	i	i
CC(=O)n1nc(-c2ccco2)nc1SCc1ccccc1	i	i	?	i	i
Cc1ccc(S(=O)(=O)NCC(Nc2cccc(Cl)c2)c2ccccc2)cc1 (centres undefined)	?	i	18.4µM	nt	nt
CC1CCC(NC(=O)c2ccc3c(c2)N(Cc2ccccc2)C(=O)c2ccccc2S3=O)CC1 (centres undefined)	?	i	?	nt	nt
COc1cc(C(=O)N/N=C(\C)Cn2nc([N+](=O)[O-])cc2C)ccc1O	i	i	i	?	i

Screening results as filed in PubChem BioAssay.
